Among all 68,000 compounds or so, about 2,700 (4%) showed an effect of 50% or more. The list comes from a sample in which strong results are over-represented; it also holds similar structures and randomly drawn compounds.
System: Plasmodium berghei
Assay: Screen against P. berghei liver stage (PbLuc), transformed with Luciferase, at 2uM
Type: functional, HepG2
Settings: tested at 2 uM

Structure (SMILES)	INHIBITION [%]
CN(C)C(=O)C1OC2(CCN(C(=O)c3ccoc3)CC2)c2ccccc21 (stereo not drawn)	25.43
Cc1nc[nH]c1CN1CCCn2nc(CN3CCC(F)(F)CC3)cc2C1	8.48
Cc1nnc(NC(=O)NCc2ccc(OC3CCCC3)nc2)s1	12.74
O=C(Cc1cccs1)N1CCC2(CCCN(CC3CCOCC3)C2)C1 (stereo not drawn)	54.62
Cc1ccccc1C(C(=O)N(C)Cc1cnn(C)c1)N(C)C (stereo not drawn)	-15.75
CCNC(=O)NCCCn1nc2ccccn2c1=O	-53.4
O=C(CC1CCCC1)N1CCOC(c2nc(-c3ncccn3)no2)C1 (stereo not drawn)	57.82
O=C(CC1CC1)N[C@@H]1CN(Cc2ccncc2)C[C@@H]2CCCO[C@@H]21	29.01
CC1(C)CC(N(Cc2ccccc2)Cc2cccnc2)CC(C)(C)N1	26.52
COCCN1CCC(CNC(=O)C2(c3ccccc3)CCC2)C1 (stereo not drawn)	-1.02
O=C(c1cncc(NCC2COc3ccccc3C2)n1)N1CCCC1 (stereo not drawn)	50.3
C/N=C1\c2cc3cc(OC)ccc3n2CCN1Cc1ccccc1	-2.66
CS(=O)(=O)N1CCCC(Cc2ccnc(Nc3ccccn3)c2)C1 (stereo not drawn)	3.38
CNC(=O)c1sccc1S(=O)(=O)NC	31.27
COCC(=O)N1CCN(C(=O)C2CCCCC2)[C@@H](C(=O)OC)C1	72.68
CCOCC(O)CN1CCN(C(=O)c2ccc(OC)cc2)CC1 (stereo not drawn)	2.8
Cc1oncc1C(=O)NCc1cc(=O)n2c(n1)CN(C(C)C)CCC2	4.42
Cc1cc(C)n(C2CN(CC(O)c3ccc(C(F)(F)F)cc3)C2)n1 (stereo not drawn)	56.02
Cc1cc(C)n(C2CN(Cc3noc(-c4ccccc4)n3)C2)n1	1.34
CN(Cc1ccc(F)cc1F)Cc1cc2c(cc1Br)OCCO2	45.66
Cc1cc(NCCC(=O)NC2CCCC2)nc(-c2ccncc2)n1	-82.36
c1cnc(N2CCC(C3CCN(CCCn4cccn4)C3)CC2)nc1 (stereo not drawn)	19.04
CCc1nc2n(n1)CC(NCc1nc(-c3cccnc3)no1)CC2 (stereo not drawn)	41.71
O=C(c1cc(CC2(NCc3ccccc3)COC2)no1)N1CCCCC1	56.76
CC(C)(NCC(=O)NCC1CC1)c1ccc2c(c1)OCCO2	-51.94
NCCn1nc(C2CCN(Cc3ccccc3)C2)c2nccnc21 (stereo not drawn)	8.26

Structure (SMILES)	INHIBITION [%]
CC1CCN(S(=O)(=O)N2CCCC(c3cccc(C(=O)O)c3)C2)CC1 (stereo not drawn)	-18.41
CC(C)C(C#N)N1CCN(Cc2nccn2CC(F)(F)F)CC1 (stereo not drawn)	-16.4
Cc1ccc2c(c1)C1(CCNCC1)CC2NC1CC1 (stereo not drawn)	13.67
CC(C)c1nc2c(n1C)CCN(CC(=O)Nc1ccnn1C(C)C)C2	-42.83
O=C(C1=CCCC1)N1C[C@@H]2COC[C@]2(COCC2CC2)C1	24.23
Cc1nc(CN(Cc2ccccc2F)C2CCC2)no1	-3.11
CCc1ccc(C(=O)N2C[C@@H]3COC[C@@H](C(=O)NC)[C@@H]3C2)cc1	-10.98
COc1cccc2cc(CNC(=O)N3CCC(N4CCCC4)C3)oc12 (stereo not drawn)	25.35
CC[C@H]1N(CC2CCOCC2)CCC[C@]12CCC(=O)N2	65.91
NC(=O)Cn1c(SCc2noc(-c3ccsc3)n2)nnc1C1CC1	-2.44
CC(O)c1cccc(Nc2nc(NCCO)c3ccccc3n2)c1 (stereo not drawn)	60.26
CN1CCc2[nH]cnc2C12CCN(C(=O)c1noc3c1CCCC3)CC2	-15.03
Cc1noc(C)c1CN1CCC(N(C)Cc2nnc(C3CC3)n2C)C1 (stereo not drawn)	-37.68
CCOC(=O)N1CCN(c2nc(CCN)nc3sc(C)c(C)c23)CC1	17.89
Cc1ccc(CNCC2CCCn3ccnc32)s1 (stereo not drawn)	14.82
Cc1cc(NCCNS(=O)(=O)c2cccc(Cl)c2)nc(C)n1	-42.54
CN(Cc1ccsc1)C(=O)CN1CCOC(Cn2cncn2)C1 (stereo not drawn)	46.09
O=C(c1cccs1)N1CC[C@H]2C[C@@H](c3nnc(C4CC4)o3)O[C@@H]2C1	31.41
CNc1ncc(CN(C)C(=O)CCc2[nH]nc3c2CCCC3)cn1	50.57
CC(C)NC(=O)c1nc(Cn2c(C(F)F)nc3ccccc32)no1	51.42
COc1cc(N2CCC3(CC2)CC(N2CCOCC2)C3)ncn1	52.36
O=C(NCc1nnc2n1CCCC2)N1CCc2sccc2C1	53.11
O=C(NCCn1ccnc1)N1CCN(Cc2ccsc2)CC1	-1.3
Cc1nnc2n1CCN(CCC(=O)Nc1sccc1C#N)C2	-7.41
CCCc1nc(CNc2ccc(F)c(F)c2)no1	-48.48
Cn1ncc2c1CCCC2NCc1cccc(F)c1 (stereo not drawn)	-33.95

Structure (SMILES)	INHIBITION [%]
CC(=O)Nc1ccc(/C=C/c2ncc(C(=O)O)s2)cc1	69.71
Cn1ccnc(Sc2ccccc2)c1=O	50.53
CCC[C@@H]1CN(Cc2ccc(C(F)(F)F)nc2)C[C@H]1C(=O)O	21.97
CC(=O)N1CCN(C(=O)c2snnc2C)[C@H]2CS(=O)(=O)C[C@H]21	-3.73
COC(=O)c1cccn1C1CCN(C(=O)c2cn[nH]c2C)CC1	0.26
CCn1nc(C)c(CN(CCOC)C(=O)c2ccccc2N(C)C)c1C	15.74
CCOC(=O)[C@]12CCCN(Cc3cccs3)C[C@H]1CN(C(C)=O)C2	-12.74
CCC(CC)c1nnc(NC(=O)N2CCCC(NC(C)=O)C2)s1 (stereo not drawn)	56.49
Cc1nn(C)c(N(C)C)c1CNCC(O)c1ccccc1F (stereo not drawn)	49.9
O=C(CN1CCCCC1)Nc1cc(C(F)(F)F)ccc1-n1cccc1	18.54
Cc1nc(C)n(CC2CCCN(Cc3nnc(-c4ccco4)o3)C2)n1 (stereo not drawn)	22.51
O=C(CN1CCC(Nc2ncccn2)CC1)Nc1ccccc1	36.28
O=C(NCCCO)Nc1cccc(Cl)c1F	-5.28
CC1CN(Cc2ccccc2)CCCN1CCCS(C)(=O)=O (stereo not drawn)	53.99
Cc1cnn(CC2CN(C=C3NN=C(c4occc4C)O3)CCO2)c1 (stereo not drawn)	-32.2
Cc1nnc2n1CCN(Cc1csc(-c3cnn(C)c3)n1)C2	57.34
CCN1N=C(C(=O)N2CCCC(c3noc(C)n3)C2)CCC1=O (stereo not drawn)	10.23
CCC(CNC(=O)Cc1c(C)noc1C)N1CCCC1 (stereo not drawn)	-15.63
O=C(NCC1CCCO1)c1cc(-c2ccncc2)c2cnccc2n1 (stereo not drawn)	26.69
Cc1cc(CNCCNS(C)(=O)=O)sc1Br	20.76
CCS(=O)(=O)Cc1ccn(-c2cccc(F)c2)n1	6.82
CC(C)C(O)C(C)(C)CNC(=O)NCc1ccc(-n2cncn2)cc1 (stereo not drawn)	53.19
Cc1nc2[nH]cnc(NCCN3CCCC3)c-2n1	-20.68
C[S+]([O-])CCNC(=O)Nc1cc(F)ccc1-n1cccn1 (stereo not drawn)	58.14
CCC(=O)N1CCN(Cc2cnc(C)nc2)[C@H]2CS(=O)(=O)C[C@H]21	-36.29
CN(C)C(=O)CN1CCOCC2(CCN(CC3CCOCC3)CC2)C1	12.68

Structure (SMILES)	INHIBITION [%]
CC(C)Cc1nc(CCn2cncn2)n(-c2ccc3c(c2)OCCO3)n1	61.14
Cc1[nH]c2ccc(CNc3cc(C(=O)NC(C)C)ccn3)cc2c1C	15.46
O=C(Cc1ccc(F)cc1)NCCNCc1cccc(O)c1	-49.9
CC(C)CSCCN1CCCN(S(C)(=O)=O)CC1	-14.71
Cc1nc(CC(=O)N2CCc3nnc(N(C)C)cc3C2)cs1	1.6
Cn1cc(CN2CC[C@@H]3[C@@H](CCC(=O)N3CCc3c[nH]cn3)C2)cn1	-21.16
CC(C)NC(=O)N1C[C@@H]2C[C@H](C(=O)NCc3ccccc3)[C@H](C1)O2	36.17
Cc1nc(N2CCN(C(=O)c3ccco3)CC2)c2c(n1)c(C)nn2C	1.77
CN(Cc1ccco1)Cc1ccccc1CNC(=O)c1cnc[nH]1	21.27
CN(CCOc1ccc(F)cc1)S(=O)(=O)c1cnn(C)c1	-11.34
CC(C)C1CN(C(=O)c2ccsc2)CCS1 (stereo not drawn)	-9.94
CN(C)C(=O)CN1CC[C@H]2CN(S(C)(=O)=O)C[C@@H]2C1=O	21.06
COc1c(C2CCCN2C(=O)c2ccnc(N(C)C)c2)c(C)nn1C (stereo not drawn)	30.91
Cc1cc(C)nc(N2CCCC(c3cccc(-n4ccnc4)n3)C2)n1 (stereo not drawn)	-2.89
Cc1ccnc(C2(C)CCCN2S(=O)(=O)c2cccnc2)n1 (stereo not drawn)	-0.7
FC(F)Oc1ccc(NCc2nc(C3CC3)no2)c(OC(F)F)c1	-35.14
CN(CCc1ccncc1)C(=O)c1sccc1OC(F)F	-120.22
O=C(c1cccnc1Oc1ccc(Cl)cc1)N1CC[C@@H](O)C1	18.2
O=S(=O)(c1ccc2c(c1)OCCO2)N1CCC(OCc2ccccn2)C1 (stereo not drawn)	-26.14
COc1ccc(C(=O)N(Cc2cnn(C)c2)C(C)C)cc1OC(F)F	60.09
O=C(c1cccnc1)N1CCOC(Cc2ccccc2Cl)C1 (stereo not drawn)	-41.48
Cc1c[nH]cc1C(=O)N1CCN(CCc2cccs2)CC1	-14.3
c1ccc(Cn2cc3c(n2)C(CNCc2ccco2)OCC3)nc1 (stereo not drawn)	15.96
C[C@@H]1C[C@@H]2CCN(Cc3ccccn3)C[C@H]2O1	2.98
COCCN1CCc2ccc(=O)n(Cc3csc(C)n3)c2CC1	-80.01
